Results as given in the supplement of paper PMC6555819.

system: VDR:RXRa (NR concentration 270 nM, RXRa partner concentration 90 nM); test: PBM binding z-score (relative to random genomic background probes); higher = stronger binding; sequences stand for … in GC…GCGATTGACAGCGTAGAATGAAGG
Procedure: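 Protein-binding microarray (Agilent 4x180K custom design, double-stranded 60-nt probes: 5' GC cap, 34-nt variable region, 24-nt constant primer region; full probe sequence given). Purified or IVT nuclear receptor:RXRα heterodimers (3:1 NR:RXRα, mostly 270:90 nM) or homodimers were incubated for 1 h in PBS with 2% milk and no ligand, then detected with Alexa488 antibodies. Fluorescence from o1-orientation probes (~5 replicates averaged) was converted to z-scores against 500 random hg19 background probes. Variable regions are seed direct-repeat (DR0–DR5) sites, all their single-nucleotide variants and half-site ablations.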

Sequence | PBM binding z-score
ATCTCTAGGTAAAGAGAGTTCAGTGAATGCAAAT | 3.33
GGAACGAGGGCATTCGAGTTGATAGAATGGCGAT | 3.62
CGTACTAGGTCAGAACAGGACAGTGAAGGATGAT | 0.861
GATACAGCGTCAAGGCCAGAGTACGCGTATTGAT | -0.35
CCTAGTTGGTCAGGAGGTCAGACACCGGATATGA | 2.22
ACTAGTTGGACAGCTGAGGTCACACACAATTCGG | 3.85
GCTTGTAGATCAACGTTAAGAAAGACTAAGCTAA | -0.456
TCTAGCAGGCCAGAGGGTCCCTCAAGAGGTACGG | -0.431
GATACAGGGTCAGCTAGAAGCCAGAGTATGGAAA | 2.11
TCTTGTAGATCAACAGGAAGTTAAGAAAGATCGA | -0.0912
CAAACTAGGTCACAGACGTCAAAGTCCGTGCGTA | 3.26
CCTAGAAGGCCAGGGTCACTCAAGCATTTCGCTT | 2.94
GCGACGGGGGCAAAGCAGGTTACCATAAGGTTGG | 3.84
CAGCCTAGGTCAGGGCCAGTTTAGGAGGAACGTT | 0.723
CCAGACAGGTGAATGGTAACTCAGTCTGGTACGC | -0.231
GCTCGGAGGTCAAGGTCAGAGCTTTGTCCGTAGA | 5.06
TAGCCTAGGTCAGATCGGGCCAGTTTACGCTATA | 0.663
CTCGAAAGTTCGTGCTCAGGTGAGTATACCAAAC | 1.71
GCTAGTTGGTCAGTAAAAGGTTACACACCGGTCG | 0.877
ATCTCTAGGTAAAAGTACAGTGAATCCCGAGGAT | -0.148

Sequence | PBM binding z-score
TCTATCAGGCCAGAGGGTCACTCAAGAGGTACGG | 2.03
CCAGACAGGAGAGAAGGTAACTCAGCCTCGATTA | -0.312
CAAACTAGTTCAAAGGTCAAAGTCGAGCCAACCA | 6.02
ATATGTAGCTTAGCTGGGGTCATTCAGACTAGGC | 4.78
CCTAGCAGACCAGGGTCACTCAAGCATTTCGCTT | 2.69
ACTACCAGGCCAAGTTTGGGTCACTCAAACAAAG | 1.08
ATACCAAGGTGTTCGTGAGGTCGTTGATACTAAC | 2.81
ACTATTTGTTGAGACGAGGGCAACCGATAGGTTG | 0.711
CGAAATAGGTCATTGACAGGACAGTGAATAGTAA | 3.26
AGAATGAGGTTATACGTAGATCTGGGAAGAAAGT | 1.07
TCATATAGGTAAATGCTAGGTGAATGTCCGATCT | 0.74
CAAACTAGGTAAAAGGTCAAAGTCGAGCCAACCA | 4.86
TCTTGTAGATCAACAGGAGGTTAAAAAAGATCGA | 0.744
AGAACGAGGGTAATGAGTTGATAGCACGGGTGGC | 3.47
TCATATAGGAAAATGCTAGGTGAAAGTCCGATCT | 0.9
TCATATAGGTAATACAGCTGAAAGTCGGCATCTA | 0.891
AATACAGGGTTACTAGGCCAGAGTAGGTACGAAT | 0.824
TCTTGTAGATCAGCACGTTAAGAAAGCTGGCCAA | 0.0103
CCTTACGGGTCACGAGGTTATAGCCCGACGAGCG | 5.11
ATCTCTAGGTAAAATTTCAGTGAATCCCGAGGAT | 0.166
